# Source: PubChem BioAssay (NCATS)
# Unmarked numbers belong to inactive results. Records with an inconclusive call do not appear. The source made the active and inactive calls. Unless noted, calls come from the whole dose curve; as a rule, active = well fitted curve in the direction sought with a large enough effect; inconclusive = small, poorly fitted or top-dose-only effect, or another doubt; inactive = no such curve, though single readings can be large; an effect the other way counts as inactive or inconclusive.
# Legend:
# [1] = target: Lysosomal acid glucosylceramidase (Homo sapiens) (UniProt P04062); experiment: Glucocerebrosidase-p2 (AID 348; in the data active = potency below about 10 µM; note: potency is the fitted concentration of half-maximal effect); settings: purified GBA, blue fluorogenic substrate, 40 min
# Sequence of Lysosomal acid glucosylceramidase (Homo sapiens) (P04062 whole entry, looked up): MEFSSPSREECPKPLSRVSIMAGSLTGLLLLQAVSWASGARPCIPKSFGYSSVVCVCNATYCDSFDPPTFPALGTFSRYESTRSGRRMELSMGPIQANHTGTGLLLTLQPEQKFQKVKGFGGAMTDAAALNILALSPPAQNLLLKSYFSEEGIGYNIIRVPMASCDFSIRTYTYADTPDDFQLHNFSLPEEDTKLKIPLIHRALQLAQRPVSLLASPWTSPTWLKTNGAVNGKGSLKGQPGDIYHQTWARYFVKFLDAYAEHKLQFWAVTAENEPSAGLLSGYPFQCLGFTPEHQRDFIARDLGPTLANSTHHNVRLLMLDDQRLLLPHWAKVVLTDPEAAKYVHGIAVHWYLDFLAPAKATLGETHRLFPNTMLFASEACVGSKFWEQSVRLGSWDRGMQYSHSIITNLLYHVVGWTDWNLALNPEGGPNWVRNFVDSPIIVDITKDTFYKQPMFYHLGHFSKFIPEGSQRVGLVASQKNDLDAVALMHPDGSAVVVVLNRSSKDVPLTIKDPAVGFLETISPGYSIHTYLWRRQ
# Method in brief: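 Normal human glucocerebrosidase (0.2 nM) with blue fluorogenic substrate (80 uM final) in citrate/phosphate pH 5.9 with 10mM sodium taurocholate, 0.01% tween-20; 40 min RT, NaOH/glycine stop; fluorescence Ex 365/Em 440; AC50 from a titration from 0.6 nM upwards.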
# [2] = target: Cytochrome P450 1A2 (Homo sapiens) (UniProt P05177); experiment: p450-cyp1a2 (AID 410; calls by dose curve; note: potency is the fitted concentration of half-maximal effect;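 for activity change, negative = inhibition: -100% = full effect of reference inhibitor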); settings: recombinant CYP1A2, luciferin-ME demethylation, luminescence; series mostly up to 57 µM
# Sequence of Cytochrome P450 1A2 (Homo sapiens) (P05177 whole entry, looked up): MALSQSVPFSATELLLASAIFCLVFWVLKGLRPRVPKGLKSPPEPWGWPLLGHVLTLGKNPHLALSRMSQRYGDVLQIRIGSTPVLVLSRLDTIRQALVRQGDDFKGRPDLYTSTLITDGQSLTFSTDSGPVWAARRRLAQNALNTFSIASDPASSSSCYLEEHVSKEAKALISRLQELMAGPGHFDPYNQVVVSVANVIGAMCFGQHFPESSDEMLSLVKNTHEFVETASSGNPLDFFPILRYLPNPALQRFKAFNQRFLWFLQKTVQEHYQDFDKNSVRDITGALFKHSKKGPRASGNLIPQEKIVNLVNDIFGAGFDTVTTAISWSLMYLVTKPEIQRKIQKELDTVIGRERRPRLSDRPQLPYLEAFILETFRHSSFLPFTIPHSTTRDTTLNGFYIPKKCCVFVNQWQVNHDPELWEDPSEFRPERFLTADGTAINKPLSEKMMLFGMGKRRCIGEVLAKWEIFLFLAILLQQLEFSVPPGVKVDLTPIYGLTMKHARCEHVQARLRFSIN
# Method in brief: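 O-Demethylation of luciferin 6' methyl ether by human CYP1A2 is monitored as luciferase luminescence. Substrate sits at Km (100uM); enzyme is 20nM. Values are scaled to 57 uM furafylline as maximal inhibition.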
# [3] = target: Glucocorticoid receptor (Homo sapiens) (UniProt P04150); experiment: GR-GFP Redistribution (AID 450;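 active = compounds whose dose series gives a full or clear partial fitted curve of increased nuclear translocation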; note: potency is the fitted concentration of half-maximal effect); settings: U2OS GR-GFP nuclear translocation, laser cytometry, 2 h
# Sequence of Glucocorticoid receptor (Homo sapiens) (P04150 whole entry, looked up, the tested form may be a part): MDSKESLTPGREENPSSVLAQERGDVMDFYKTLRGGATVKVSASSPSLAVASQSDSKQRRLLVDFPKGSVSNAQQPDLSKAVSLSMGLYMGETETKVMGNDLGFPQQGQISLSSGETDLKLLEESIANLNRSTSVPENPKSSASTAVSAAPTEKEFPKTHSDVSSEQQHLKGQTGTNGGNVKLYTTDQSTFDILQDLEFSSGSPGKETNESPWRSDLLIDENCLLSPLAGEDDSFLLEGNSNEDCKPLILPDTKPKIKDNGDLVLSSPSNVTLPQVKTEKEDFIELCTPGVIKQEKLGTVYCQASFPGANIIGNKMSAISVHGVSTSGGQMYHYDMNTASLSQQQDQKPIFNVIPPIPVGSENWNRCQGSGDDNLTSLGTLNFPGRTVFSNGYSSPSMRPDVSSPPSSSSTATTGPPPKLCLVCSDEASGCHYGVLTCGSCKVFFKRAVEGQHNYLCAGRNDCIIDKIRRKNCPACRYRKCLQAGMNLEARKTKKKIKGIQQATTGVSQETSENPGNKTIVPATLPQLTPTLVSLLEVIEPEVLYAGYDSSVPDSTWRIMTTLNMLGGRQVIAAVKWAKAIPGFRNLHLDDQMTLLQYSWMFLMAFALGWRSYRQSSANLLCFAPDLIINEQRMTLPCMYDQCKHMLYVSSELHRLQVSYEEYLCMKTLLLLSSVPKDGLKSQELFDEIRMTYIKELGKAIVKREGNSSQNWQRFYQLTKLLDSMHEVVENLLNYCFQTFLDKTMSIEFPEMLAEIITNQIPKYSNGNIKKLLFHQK
# [4] = target: Glucocorticoid receptor (Homo sapiens) (UniProt P04150); experiment: GR-EFC Redistribution (AID 451; calls by dose curve; note: potency is the fitted concentration of half-maximal effect); settings: CHO-K1 GR-EFC translocation, beta-gal luminescence, 2 h
# Method in brief: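 Translocation of GR-ED fusion to nuclear EA restores b-gal, read by luminescence after 1 h room-temperature detection. Engineered CHO-K1 biosensor cells, 1,000/well, exposed 2 h at 37 C to titrations up to 46 uM final.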
# [5] = target: 3',5'-cyclic-AMP phosphodiesterase 4B (Homo sapiens) (UniProt Q07343); experiment: qHTS Assay for Inhibitors of PDE-IV (AID 607; active = well fitted activation curve with a large enough effect in the main read-out, with a control signal flat, not every such curve was filed as active; note: % of control where 0% means no effect); settings: HEK293 ACTOne CNG channel cells, membrane potential fluorescence; series mostly up to 22.9 µM
# Sequence of 3',5'-cyclic-AMP phosphodiesterase 4B (Homo sapiens) (Q07343 whole entry, looked up): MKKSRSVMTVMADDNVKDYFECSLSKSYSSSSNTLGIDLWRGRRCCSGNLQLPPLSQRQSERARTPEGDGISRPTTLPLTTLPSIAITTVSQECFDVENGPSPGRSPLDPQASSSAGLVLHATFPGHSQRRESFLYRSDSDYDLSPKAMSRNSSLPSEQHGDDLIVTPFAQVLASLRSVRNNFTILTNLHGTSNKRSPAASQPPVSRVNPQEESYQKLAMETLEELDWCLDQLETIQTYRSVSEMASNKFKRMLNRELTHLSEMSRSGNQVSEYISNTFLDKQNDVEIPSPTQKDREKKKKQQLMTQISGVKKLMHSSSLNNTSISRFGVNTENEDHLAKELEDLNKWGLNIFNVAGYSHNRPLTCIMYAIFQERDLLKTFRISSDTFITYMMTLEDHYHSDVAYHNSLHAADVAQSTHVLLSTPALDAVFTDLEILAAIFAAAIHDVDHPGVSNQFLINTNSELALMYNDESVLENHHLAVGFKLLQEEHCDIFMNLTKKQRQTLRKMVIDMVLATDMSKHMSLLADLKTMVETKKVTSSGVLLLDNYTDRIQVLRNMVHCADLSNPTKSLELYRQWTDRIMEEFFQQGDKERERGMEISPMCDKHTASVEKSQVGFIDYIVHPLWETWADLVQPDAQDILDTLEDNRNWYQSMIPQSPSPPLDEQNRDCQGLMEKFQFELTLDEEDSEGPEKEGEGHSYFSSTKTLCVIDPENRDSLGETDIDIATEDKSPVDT
# Method in brief: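 Cell-based read-out of cAMP via a modified cyclic nucleotide-gated channel and membrane potential dye (535/590 nm) in HEK293 cells expressing PDE4 endogenously. Compounds tested up to 22.9 uM final; 100 uM RO 20-1724 reference.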
# [6] = target: Cytochrome P450 3A4 (Homo sapiens) (UniProt P08684); experiment: qHTS Assay for Activators of Cytochrome P450 3A4 (AID 885); settings: recombinant CYP3A4, Luciferin-PPXE luminescence, 60 min; series mostly up to 57.1 µM; note: nearly all actives have a fitted effect of over 65% in size
# Sequence of Cytochrome P450 3A4 (Homo sapiens) (P08684 whole entry, looked up): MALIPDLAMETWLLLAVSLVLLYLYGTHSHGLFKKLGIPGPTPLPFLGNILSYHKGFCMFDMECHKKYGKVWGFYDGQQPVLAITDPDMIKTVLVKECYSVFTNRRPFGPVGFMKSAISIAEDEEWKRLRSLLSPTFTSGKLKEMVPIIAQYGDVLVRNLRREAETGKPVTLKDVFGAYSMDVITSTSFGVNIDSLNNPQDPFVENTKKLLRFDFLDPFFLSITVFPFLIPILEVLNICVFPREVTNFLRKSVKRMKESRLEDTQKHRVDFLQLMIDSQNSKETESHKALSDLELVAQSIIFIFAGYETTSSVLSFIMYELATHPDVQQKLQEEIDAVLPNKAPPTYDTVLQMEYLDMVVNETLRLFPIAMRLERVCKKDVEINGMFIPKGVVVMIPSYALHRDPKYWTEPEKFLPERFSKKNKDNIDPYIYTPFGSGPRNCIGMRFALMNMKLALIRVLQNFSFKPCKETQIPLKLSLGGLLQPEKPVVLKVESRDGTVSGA
# Method in brief: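 Luminescent readout of luciferin formed from 25 uM Luciferin-PPXE (KM level) by 20 nM CYP3A4 in 200 mM KPO4, with 60 min NADPH-driven reaction at room temperature after 10 min compound exposure. Ketoconazole (57 uM) defined 100% inhibition.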
# [7] = Primary qHTS for small molecule stabilizers of the endoplasmic reticulum resident proteome: Secreted ER Calcium Modulated Protein (SERCaMP) assay (AID 1508630); settings: SH-SY5Y GLuc-SERCaMP (Gaussia luciferase released on ER calcium loss) secretion, thapsigargin, luminescence; series mostly up to 38.4 µM; note: % is set by controls: 0 for no effect and ±100 for the full control effect
# Method in brief: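 The SH-SY5Y reporter protocol was run at 3 concentrations up to 38.3 uM (primary) or 11 concentrations (follow-up): 16 h compound, 100 nM thapsigargin for 4 h, then extracellular luciferase luminescence.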
# [8] = NFAT Signaling Pathway (AID 444; active = well fitted curve in either direction with a large enough effect, not every such curve was filed as active;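 note: carbachol stimulus at about its EC50 of 1 µM final; % is set by controls: 0 for no effect and ±100 for the full control effect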); settings: Jurkat NFAT-bla M1, carbachol, beta-lactamase ratio, 5 h; at 7.69 µM (top of the series) unless noted
# Method in brief: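 Read-out: CCF4 FRET ratio (460 nm/530 nm) after 1 h RT dye loading, used for %activity and AC50 from titration series. Cells: Jurkat NFAT-β-lactamase/M1 line, treated with compound plus 1 uM carbachol for 5 h, 37 °C.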
# [9] = Stat Signaling Pathway (AID 446; active = well fitted curve in either direction with a large enough effect, not every such curve was filed as active;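 note: ME-180 cervical cancer cells given 40 pM IL-6 alongside compound; SIE-controlled beta-lactamase reporter measured as 460/530 nm FRET emission ratio; % is set by controls: 0 for no effect and ±100 for the full control effect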); settings: ME-180 SIE beta-lactamase reporter, IL-6 stimulated, 5 h; at 7.69 µM (top of the series) unless noted
# Method in brief: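 FRET read-out (405 nm excitation, 460/530 nm emission) of a beta-lactamase reporter under a STAT-inducible element in ME-180 cervical carcinoma cells. Cells with compound receive 40 pM IL-6 for 5 h. Values are normalised to AC90 stimulation and AC90 JAK-inhibitor controls.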
# [10] = target: Mitogen-activated protein kinase 10 (Mus musculus) (UniProt Q61831); experiment: JNK3 AlphaScreen Assay (AID 530; active = well fitted curve in either direction with a large enough effect, not every such curve was filed as active;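 note: kinase came from lysate of stimulated human HepG2 cells; signal reports phosphorylation of biotinylated GST-cJun 1-79 at Ser73 with 10 µM ATP; % is set by controls: 0 for no effect and ±100 for the full control effect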); settings: JNK3 lysate, c-Jun phosphorylation; series mostly up to 57.1 µM
# Method in brief: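 qHTS titrations with 15 min compound pre-incubation before adding ATP (10 uM final). Read-out: AlphaScreen of Ser73-phosphorylated biotin-GST-cJun using HepG2 lysate JNK3 activated by IL-1β and TNFα.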
# [11] = AP1 Signaling Pathway (AID 357; active = well fitted curve in either direction with a large enough effect, not every such curve was filed as active); settings: ME-180 AP-1-bla reporter, EGF-induced, beta-lactamase ratio, 5 h; at 7.69 µM (top of the series) unless noted
# Method in brief: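 Beta-lactamase reporter under AP-1 response element, ME-180 background. Stimulus: EC50 EGF. Compound exposure 5 h, 37 °C. Detection: CCF4, 2.5 h RT, 460/530 nm. Values: AC50 from titration.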
# [12] = qHTS Assay for Identification of Small Molecule Agonists for Hypoxia Response Element Signaling Pathway (AID 914; active = well fitted activation curve with a large enough effect in the signal ratio, with a control signal flat, not every such curve was filed as active; the % refers to the signal ratio; note: potency is the fitted concentration of half-maximal effect); settings: ME-180 (cervical carcinoma) HRE-bla reporter, beta-lactamase ratio, CoCl2, 17 h; activation: stronger effect = higher value
# Method in brief: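 Read-out: CCF4 FRET ratio of 460nm to 530nm emission (excitation 405nm) after 2.5 hours at room temperature, taken from HRE-bla ME-180 cells that had been exposed to compound and EC50 CoCl2 for 17 hours.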
# [13] = target: Cytochrome P450 3A4 (Homo sapiens) (UniProt P08684); experiment: qHTS Assay for Inhibitors and Substrates of Cytochrome P450 3A4 (AID 884); settings: recombinant CYP3A4, Luciferin-PPXE luminescence; series mostly up to 57.1 µM; note: potency is the fitted concentration of half-maximal effect; nearly all actives have a fitted effect of over 50% in size
# Method in brief: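 Luminescent readout of luciferin produced by CYP3A4 (20 nM) dealkylation of Luciferin-PPXE, 25 uM (its KM). NADPH-driven reaction ran 60 min at RT after 10 min compound preincubation; data scaled to 57 uM ketoconazole as 100% inhibition.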
# [14] = target: Cytochrome P450 2C19 (Homo sapiens) (UniProt P33261); experiment: qHTS Assay for Inhibitors and Substrates of Cytochrome P450 2C19 (AID 899); settings: recombinant CYP2C19, luciferin-H EGE luminescence; series mostly up to 57.1 µM; note: potency is the fitted concentration of half-maximal effect; nearly all actives have a fitted effect of over 60% in size
# Sequence of Cytochrome P450 2C19 (Homo sapiens) (P33261 whole entry, looked up): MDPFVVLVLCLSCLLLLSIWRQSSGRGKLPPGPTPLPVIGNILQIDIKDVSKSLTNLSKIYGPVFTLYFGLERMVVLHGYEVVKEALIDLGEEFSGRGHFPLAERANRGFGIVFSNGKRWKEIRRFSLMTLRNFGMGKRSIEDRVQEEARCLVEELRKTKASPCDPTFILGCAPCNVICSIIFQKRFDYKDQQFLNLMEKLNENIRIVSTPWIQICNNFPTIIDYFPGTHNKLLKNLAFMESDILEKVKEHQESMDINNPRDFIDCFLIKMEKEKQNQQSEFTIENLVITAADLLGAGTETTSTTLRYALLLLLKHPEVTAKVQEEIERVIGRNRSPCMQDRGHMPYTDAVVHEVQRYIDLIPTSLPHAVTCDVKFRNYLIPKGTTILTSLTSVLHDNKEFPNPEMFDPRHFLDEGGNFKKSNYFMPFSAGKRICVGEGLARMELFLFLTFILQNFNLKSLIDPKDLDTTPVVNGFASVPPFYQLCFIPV
# Method in brief: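 Reactions contain 5nM enzyme, 10uM Luciferin-H EGE (KM) and 50mM KPO4; compound preincubates 10 min at 37C, NADPH regeneration starts turnover for 60 min. Luminescence after detection reagent gives activity.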
# [15] = Confirmation and Secondary Assay for Modulators of Hemoglobin Beta Chain Splicing at IVS2 654 locus (AID 910); settings: HeLa EGFP-654 splicing reporter, GFP fluorescence, 48 h; series mostly up to 38.3 µM;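 note: HeLa cells stably carrying EGFP split by mutant beta-globin IVS2-654 intron; per-well total GFP intensity by laser scanning cytometry after 2-day treatment; % of control where 0% means no effect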
# Method in brief: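 Readout: per-well total peak green fluorescence (488 nm ex, 500–520 nm em) from objects 5–250 µm, reflecting correct splicing of an EGFP-654 reporter. Compounds were applied for 2 days at 37 °C to overnight-plated HeLa EGFP-654 cells; controls were DMSO and 500 nM IVS2-654 PNA.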
# [16] = Confirmation and Secondary Assay for Modulators of Hemoglobin Beta Chain Splicing at IVS2 705 locus (AID 930); settings: HeLa EGFP-705 splicing reporter, GFP fluorescence, 48 h; series mostly up to 38.3 µM;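 note: HeLa cells stably expressing the EGFP-705 splicing reporter; GFP fluorescence per well restored by corrected splicing of the IVS2-705 intron in EGFP; % of control where 0% means no effect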
# Method in brief: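 HeLa EGFP-705 reporter; 500 cells/well, o/n 37C 5% CO2; cpd 2 d; 488 ex/500-520 em laser scan; total peak GFP intensity/well. Ref: 500 nM […] antisense PNA.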
# [17] = target: Cytochrome P450 2C9 (Homo sapiens) (UniProt P11712); experiment: qHTS Assay for Inhibitors and Substrates of Cytochrome P450 2C9 (AID 883); settings: recombinant CYP2C9, luciferin-H luminescence, 60 min; series mostly up to 57.1 µM; note: potency is the fitted concentration of half-maximal effect; nearly all actives have a fitted effect of over 60% in size
# Method in brief: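 Turnover of Luciferin-H (100uM, KM) by 10nM human CYP2C9 was measured over 60 min at 37C with NADPH regeneration; inhibitors and some substrates reduce luminescence. Data normalized to sulphaphenazole 57uM.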
# [18] = target: Cytochrome P450 2D6 (Homo sapiens) (UniProt P10635); experiment: qHTS Assay for Inhibitors and Substrates of Cytochrome P450 2D6 (AID 891); settings: recombinant CYP2D6, luciferin-ME EGE luminescence; series mostly up to 57.1 µM; note: potency is the fitted concentration of half-maximal effect; nearly all actives have a fitted effect of over 60% in size
# Sequence of Cytochrome P450 2D6 (Homo sapiens) (P10635 whole entry, looked up): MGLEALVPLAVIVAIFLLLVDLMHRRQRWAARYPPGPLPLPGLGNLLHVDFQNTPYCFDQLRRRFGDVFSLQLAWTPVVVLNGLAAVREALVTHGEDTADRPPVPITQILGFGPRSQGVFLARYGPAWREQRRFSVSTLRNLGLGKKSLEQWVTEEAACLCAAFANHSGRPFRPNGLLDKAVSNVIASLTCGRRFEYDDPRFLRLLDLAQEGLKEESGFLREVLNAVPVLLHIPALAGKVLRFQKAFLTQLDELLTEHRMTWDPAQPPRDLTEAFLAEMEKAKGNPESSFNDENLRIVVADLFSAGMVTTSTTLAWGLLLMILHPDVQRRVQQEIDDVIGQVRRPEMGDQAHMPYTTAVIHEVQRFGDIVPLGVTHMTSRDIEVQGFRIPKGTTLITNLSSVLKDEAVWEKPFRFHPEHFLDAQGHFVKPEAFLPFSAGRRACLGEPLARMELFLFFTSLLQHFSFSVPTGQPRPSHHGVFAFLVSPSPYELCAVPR
# Method in brief: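 Luminescent read-out of luciferin formed by 5 nM human CYP2D6 demethylating 30 uM Luciferin-ME EGE (Km level) over 60 min at room temperature after NADPH regeneration addition. Data normalized to full inhibition by 1.43 uM quinidine.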
# [19] = target: Ubiquitin carboxyl-terminal hydrolase 1 (Homo sapiens) (UniProt O94782); experiment: Inhibitors of USP1/UAF1: Pilot qHTS (AID 504865); settings: purified USP1/UAF1, Ub-rhodamine cleavage fluorescence; series mostly up to 54.9 µM;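 note: rhodamine fluorescence freed from ubiquitin-rhodamine substrate followed over time; top concentration of the series differs between compounds; % is set by controls: 0 for no effect and ±100 for the full control effect; nearly all actives have a fitted effect of over 35% in size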
# Sequence of Ubiquitin carboxyl-terminal hydrolase 1 (Homo sapiens) (O94782 whole entry, looked up): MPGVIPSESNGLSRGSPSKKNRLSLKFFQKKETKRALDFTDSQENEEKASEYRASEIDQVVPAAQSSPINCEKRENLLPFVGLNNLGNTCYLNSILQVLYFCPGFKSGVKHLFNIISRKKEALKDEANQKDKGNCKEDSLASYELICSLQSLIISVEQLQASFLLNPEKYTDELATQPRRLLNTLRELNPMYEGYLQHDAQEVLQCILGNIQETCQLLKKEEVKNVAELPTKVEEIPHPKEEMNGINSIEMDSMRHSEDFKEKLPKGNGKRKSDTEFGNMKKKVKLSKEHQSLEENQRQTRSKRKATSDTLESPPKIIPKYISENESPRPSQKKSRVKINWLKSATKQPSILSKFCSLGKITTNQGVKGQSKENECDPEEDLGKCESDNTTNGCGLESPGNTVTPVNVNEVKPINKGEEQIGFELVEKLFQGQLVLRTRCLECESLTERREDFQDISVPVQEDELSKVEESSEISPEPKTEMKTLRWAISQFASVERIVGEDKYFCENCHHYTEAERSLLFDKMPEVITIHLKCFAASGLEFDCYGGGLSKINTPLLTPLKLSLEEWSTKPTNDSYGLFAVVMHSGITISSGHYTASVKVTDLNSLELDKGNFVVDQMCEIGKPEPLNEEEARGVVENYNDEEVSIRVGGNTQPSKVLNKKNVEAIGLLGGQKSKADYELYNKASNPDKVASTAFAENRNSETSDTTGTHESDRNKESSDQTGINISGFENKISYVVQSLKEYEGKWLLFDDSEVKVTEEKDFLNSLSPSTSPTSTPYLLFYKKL
# Method in brief: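 1nM USP1/UAF1 + cpd, 15 min RT; start w/ Ub-Rho 150nM final; kinetic FL 480/540 nm, 6 reads q60 s. Buffer 50mM HEPES pH 7.8, 0.5mM EDTA, 1mM TCEP, 0.01% Tween-20, 0.1 mg/ml BSA.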
smiles,measurement,setting,value
O=c1c(-c2ccc(Cl)cc2)nc2cnc(N3CCNCC3)nc2n1Cc1ccc(F)cc1,Potency,[1],> 11.4 µM
same,Potency,[2],15.8 µM (active)
same,Potency,[3],> 9.22 µM
same,Potency,[4],> 46 µM
same,Potency,[5],inactive
same,Potency,[6],inactive
same,outcome,[7],inactive
COc1cccc(Nc2ncc3nc(-c4ccc(F)cc4)c(=O)n(C[C@H]4CCCO4)c3n2)c1,Potency,[1],> 11.4 µM
same,"activity change, negative = inhibition",[8],-9.67%
same,"activity, negative = inhibition",[9],-5.57%
same,Potency,[3],> 9.22 µM
same,Potency,[4],> 46 µM
same,Potency,[10],inactive
same,Potency,[5],inactive
same,outcome,[7],inactive
O=c1cnc2cnc(Nc3ccccc3)nc2n1C[C@H]1CCCO1,Potency,[1],> 11.4 µM
same,Potency,[2],0.794 µM (active)
same,Potency,[3],> 9.22 µM
same,Potency,[4],> 46 µM
same,Potency,[5],inactive
same,Potency,[6],inactive
same,outcome,[7],inactive
O=c1c(-c2cccs2)nc2cnc(Oc3ccccc3)nc2n1-c1ccccc1,Potency,[1],> 11.4 µM
same,"activity change, negative = inhibition",[11],3.02%
same,Potency,[3],> 9.22 µM
same,Potency,[4],> 46 µM
same,Potency,[10],inactive
same,Potency,[12],2.51 µM (active)
same,outcome,[7],inactive
Cc1cccc(CNc2cc(-c3ccc(N(C)C)cc3)ncn2)c1,Potency,[1],> 11.4 µM
same,Potency,[2],1 µM (active)
same,"activity change, negative = inhibition",[8],-5.57%
same,"activity, negative = inhibition",[9],-19.8%
same,Potency,[3],> 46 µM
same,Potency,[4],> 46 µM
same,Potency,[10],inactive
same,Potency,[5],inactive
same,Potency,[13],6.31 µM (active)
same,Potency,[6],inactive
same,Potency,[14],3.16 µM (active)
same,Potency,[15],inactive
same,outcome,[16],inactive
same,outcome,[7],inactive
COc1cccc(Nc2ncc3nc(-c4ccc(Cl)cc4)c(=O)n(CCC#N)c3n2)c1,Potency,[1],> 11.4 µM
same,Potency,[2],5.01 µM (active)
same,"activity, negative = inhibition",[9],-26.2%
same,Potency,[3],> 9.22 µM
same,Potency,[4],> 46 µM
same,Potency,[10],inactive
same,Potency,[5],inactive
same,Potency,[6],inactive
same,outcome,[7],inactive
O=C(c1cccc(F)c1)N1CCC2(CCCN(Cc3nccs3)C2)CC1,Potency,[1],> 11.4 µM
same,Potency,[2],inactive
same,"activity, negative = inhibition",[9],5.18%
same,Potency,[4],> 46 µM
same,Potency,[10],inactive
same,Potency,[5],inactive
same,Potency,[6],inactive
same,outcome,[7],inactive
O=S(=O)(c1ccccc1)N1CCC2(CCN(c3ncccn3)CC2)CC1,Potency,[1],> 11.4 µM
same,Potency,[2],inactive
same,"activity change, negative = inhibition",[8],-15.7%
same,"activity, negative = inhibition",[9],-15.6%
same,Potency,[4],> 46 µM
same,Potency,[10],inactive
same,Potency,[5],inactive
same,outcome,[7],inactive
CCNc1ncc2nc(-c3cc(F)cc(F)c3)c(=O)n(Cc3cccs3)c2n1,Potency,[1],> 11.4 µM
same,Potency,[2],5.01 µM (active)
same,"activity, negative = inhibition",[9],135% [activator] (active)
same,Potency,[3],> 9.22 µM
same,Potency,[4],> 46 µM
same,Potency,[10],inactive
same,Potency,[6],inactive
same,Potency,[12],0.794 µM (active)
same,outcome,[7],inactive
COc1ccc(-n2c(=O)c(-c3cc(F)cc(F)c3)nc3cnc(N4CCNCC4)nc32)cc1,Potency,[1],> 11.4 µM
same,Potency,[2],12.6 µM (active)
same,Potency,[3],> 9.22 µM
same,Potency,[4],> 46 µM
same,Potency,[10],inactive
same,Potency,[5],inactive
same,Potency,[6],inactive
same,Potency,[12],3.16 µM (active)
same,outcome,[7],inactive
COc1ccc2[nH]cc(CCNc3nc(-c4ccc(N(C)C)cc4)nc4ccccc34)c2c1,Potency,[1],0.554 µM (active)
same,Potency,[2],1.26 µM (active)
same,Potency,[3],> 46 µM
same,Potency,[4],> 46 µM
same,Potency,[17],0.398 µM (active)
same,Potency,[6],inactive
same,Potency,[18],7.94 µM (active)
same,Potency,[14],7.94 µM (active)
same,Potency,[19],inactive
same,outcome,[7],inactive
CCNc1ncc2nc(-c3ccc(Cl)cc3)c(=O)n(C3CC3)c2n1,Potency,[1],> 11.4 µM
same,Potency,[2],0.501 µM (active)
same,"activity change, negative = inhibition",[8],-4.85%
same,Potency,[3],> 9.22 µM
same,Potency,[4],> 46 µM
same,Potency,[10],inactive
same,Potency,[5],inactive
same,Potency,[12],0.398 µM (active)
same,outcome,[7],inactive
O=S(=O)(c1ccccc1)N1CCC[C@@]2(CCN(C(c3ccccc3)c3ccccc3)C2)C1,Potency,[1],> 11.4 µM
same,Potency,[2],inactive
same,"activity change, negative = inhibition",[8],-29.6%
same,"activity, negative = inhibition",[9],13.8%
same,Potency,[4],> 46 µM
same,Potency,[10],inactive
same,Potency,[13],3.16 µM (active)
same,Potency,[6],inactive
same,Potency,[18],0.631 µM (active)
same,outcome,[7],inactive
